Laboratory results published in PubChem BioAssay.
The source made the active and inactive calls.

Assays:
[1] = test system: Plasmodium falciparum Sir2 (PF13_0152, Sir2A); assay: pfSir2 binders on small-molecule microarrays, primary screen, biochemical, small-molecule microarray, 635 nm fluorescence (AID 1098); conditions: small-molecule microarray binding, fluorescence 635 nm; higher = more signal;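 also: score merges spot fluorescence intensity with its signal-to-noise ratio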
[2] = small-molecule microarray binders of probe aDKK1, primary screen, biochemical, biotinylated probe, 635/667 nm fluorescence (AID 1099); conditions: higher = more signal;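 also: score merges 667nm spot fluorescence with signal to noise across triplicate slides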
[3] = small-molecule microarray binders of probe aCHRDL2, primary screen, biochemical, biotinylated probe, 635/667 nm fluorescence (AID 1100); conditions: higher = more signal
[4] = splicing luciferase reporter signal modulators, primary screen, spliceosome inhibition project, cell-based, HEK293, splice +/- reporter (AID 1101); conditions: luminescence, 24 h, higher = more signal, called active from +8 up or from −8 down;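 also: HEK293 cells carrying a splicing-competent luciferase reporter gene; test concentration not given here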
[5] = target: Fibroblast growth factor 10 (Homo sapiens) (UniProt O15520); assay: FGF10 binders on small-molecule microarrays, primary screen, biochemical, small-molecule microarray, 635 nm fluorescence (AID 1102); conditions: FGF10 binding, fluorescence 635 nm, higher = more signal
[6] = test system: glycogen synthase kinase-3 (GSK3A per assay name; protocol says GSK3B); assay: GSK3 binders on small-molecule microarrays, primary screen, biochemical, small-molecule microarray, 635 nm fluorescence, GSK3A (AID 1103); conditions: small-molecule microarray binding, fluorescence 635 nm; higher = more signal; also: the record names both GSK3A and GSK3B
[7] = target: Epidermal growth factor receptor (Homo sapiens) (UniProt P00533); assay: EGFR binders on small-molecule microarrays, primary screen, biochemical, small-molecule microarray, 635 nm fluorescence (AID 1104); conditions: EGFR binding, higher = more signal;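 also: score merges 667 nm emission intensity with spot signal to noise over triplicate slides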
[8] = target: Follistatin-related protein 3 (Homo sapiens) (UniProt O95633); assay: FSTL3 binders on small-molecule microarrays, primary screen, biochemical, small-molecule microarray, 635 nm fluorescence (AID 1105); conditions: FSTL3 binding, higher = more signal;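 also: score merges emission near 667 nm and signal to noise per printed spot across three slides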
[9] = target: Dickkopf-related protein 1 (Homo sapiens) (UniProt O94907); assay: DKK1 binders on small-molecule microarrays, primary screen, biochemical, small-molecule microarray, 635 nm fluorescence scan (AID 1106); conditions: DKK1 binding, higher = more signal;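 also: score merges emission near 667 nm with signal to noise over three replicate slides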
[10] = test system: Inhibin beta A chain (activin A); assay: INHBA (activin A) binders on microarrays, primary screen, biochemical, small-molecule microarray, 635 nm fluorescence scan (AID 1107); conditions: small-molecule microarray binding, higher = more signal;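 also: mouse activin A protein probed at 4.33 µg/mL on printed slides; score merges bound-protein fluorescence near 667 nm with spot signal-to-noise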
[11] = test system: Human papillomavirus type 1a protein E7 (residues 44-93); assay: HPV1a E7 fragment binders on microarrays, primary screen, biochemical, small-molecule microarray, residues 44-93, 635 nm fluorescence (AID 1108); conditions: small-molecule microarray binding, fluorescence 635 nm; higher = more signal;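 also: E7 fragment applied at 1 µg/mL in TBST for 1 h at 4 C; score combines spot fluorescence with its signal to noise ratio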
[12] = modulators of HCV replicon luciferase signal, primary screen, HCV replication inhibitor project, Huh7 cells, luciferase reporter (AID 1109); conditions: 48 h, higher = more signal;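 also: huh7 hepatoma cells harbouring a luciferase neomycin HCV replicon reporter; luciferase luminescence as measure of HCV replicon replication; test concentration not given here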
[13] = target: Left-right determination factor 2 (Homo sapiens) (UniProt O00292); assay: LEFTY2 binders on small-molecule microarrays, primary screen, biochemical, small-molecule microarray, 635 nm fluorescence scan (AID 1110); conditions: LEFTY2 binding, higher = more signal
[14] = target: Calmodulin-1 (Homo sapiens) (UniProt P0DP23); assay: CALM1 binders on microarrays, EGTA buffer, profiling panel, biochemical, small-molecule microarray, Cy5-labelled CALM1 (AID 1111); conditions: Cy5-CALM1 binding fluorescence, higher = more signal;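 also: labelled calmodulin applied in Tris saline Tween buffer holding calcium plus EGTA and DTT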
[15] = target: Calmodulin-1 (Homo sapiens) (UniProt P0DP23); assay: calcium-bound CALM1 binders on microarrays, profiling panel, artefact control for SMM control-protein annotation, biochemical, small-molecule microarray, Cy5-labelled CALM1, plus calcium (AID 1112); conditions: Cy5-CALM1 binding fluorescence, higher = more signal;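 also: score merges spot fluorescence with signal to noise from triplicate slides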
[16] = small-molecule microarray binders of probe aWnt5a, primary screen, biochemical, biotinylated probe, 635/667 nm fluorescence (AID 1113); conditions: higher = more signal;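 also: score merges 667 nm fluorescence intensity with signal-to-noise per printed feature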
[17] = small-molecule microarray binders of probe aShh, primary screen, biochemical, biotinylated probe, 635/667 nm fluorescence (AID 1114); conditions: higher = more signal;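 also: probe is biotin-labelled aShh protein from a stem cell growth factor screen; measures binding of labelled protein to compounds printed on the slide; score merges feature fluorescence at 667 nm with signal-to-noise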
[18] = small-molecule microarray binders of probe aNog, primary screen, biochemical, biotinylated probe, 635/667 nm fluorescence (AID 1115); conditions: higher = more signal;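 also: probe is biotinylated aNog protein used at 0.15 µg/mL for 1 h at 4 C; z-score combines 667 nm fluorescence of each spot with its signal to noise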
[19] = target: Torsin-1A-interacting protein 1 (Homo sapiens) (UniProt Q5JTV8); assay: LAP1 binders from COS7 cell lysate, primary screen, small-molecule microarray, 635/667 nm fluorescence (AID 1116); conditions: COS7-hLAP1 lysate binding, 635 nm fluorescence, higher = more signal
[20] = target: Alpha-bungarotoxin (Bungarus multicinctus) (UniProt P60615); assay: alpha-bungarotoxin binders on microarray, profiling panel, artefact control for SMM control protein annotation, biochemical, small-molecule microarray, Alexa647 label, 635/667 nm fluorescence (AID 1117); conditions: alpha-BTX-A647 binding fluorescence, higher = more signal
Chain of Alpha-bungarotoxin (Bungarus multicinctus) (P60615 whole entry, looked up): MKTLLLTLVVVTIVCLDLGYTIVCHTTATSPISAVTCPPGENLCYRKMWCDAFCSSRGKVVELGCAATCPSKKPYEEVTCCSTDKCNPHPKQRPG

Chain of Follistatin-related protein 3 (Homo sapiens) (O95633 whole entry, looked up): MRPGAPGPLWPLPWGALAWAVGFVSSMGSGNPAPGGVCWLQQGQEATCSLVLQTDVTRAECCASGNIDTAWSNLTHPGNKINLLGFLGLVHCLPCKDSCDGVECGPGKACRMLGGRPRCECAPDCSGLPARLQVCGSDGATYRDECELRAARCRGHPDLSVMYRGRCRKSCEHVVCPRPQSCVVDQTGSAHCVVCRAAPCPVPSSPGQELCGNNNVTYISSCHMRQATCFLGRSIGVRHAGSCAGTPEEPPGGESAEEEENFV
Chain of Dickkopf-related protein 1 (Homo sapiens) (O94907 whole entry, looked up): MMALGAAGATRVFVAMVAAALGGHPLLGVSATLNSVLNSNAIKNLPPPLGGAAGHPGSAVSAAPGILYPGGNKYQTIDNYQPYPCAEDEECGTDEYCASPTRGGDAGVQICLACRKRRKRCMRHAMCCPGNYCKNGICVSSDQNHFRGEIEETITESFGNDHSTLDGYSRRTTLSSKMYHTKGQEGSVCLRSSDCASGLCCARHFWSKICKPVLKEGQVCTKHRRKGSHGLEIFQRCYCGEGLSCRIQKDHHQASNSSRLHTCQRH
Chain of Left-right determination factor 2 (Homo sapiens) (O00292 whole entry, looked up): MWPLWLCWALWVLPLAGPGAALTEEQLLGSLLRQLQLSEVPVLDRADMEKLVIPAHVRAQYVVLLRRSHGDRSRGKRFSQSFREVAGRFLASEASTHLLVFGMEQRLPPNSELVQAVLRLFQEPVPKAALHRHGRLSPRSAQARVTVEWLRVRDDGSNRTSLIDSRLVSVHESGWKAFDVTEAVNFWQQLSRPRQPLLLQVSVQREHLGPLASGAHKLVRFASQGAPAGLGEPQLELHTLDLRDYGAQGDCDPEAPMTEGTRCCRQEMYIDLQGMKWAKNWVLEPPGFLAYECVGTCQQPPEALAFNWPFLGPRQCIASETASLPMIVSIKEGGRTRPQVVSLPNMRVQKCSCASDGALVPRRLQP
Chain of Torsin-1A-interacting protein 1 (Homo sapiens) (Q5JTV8 whole entry, looked up): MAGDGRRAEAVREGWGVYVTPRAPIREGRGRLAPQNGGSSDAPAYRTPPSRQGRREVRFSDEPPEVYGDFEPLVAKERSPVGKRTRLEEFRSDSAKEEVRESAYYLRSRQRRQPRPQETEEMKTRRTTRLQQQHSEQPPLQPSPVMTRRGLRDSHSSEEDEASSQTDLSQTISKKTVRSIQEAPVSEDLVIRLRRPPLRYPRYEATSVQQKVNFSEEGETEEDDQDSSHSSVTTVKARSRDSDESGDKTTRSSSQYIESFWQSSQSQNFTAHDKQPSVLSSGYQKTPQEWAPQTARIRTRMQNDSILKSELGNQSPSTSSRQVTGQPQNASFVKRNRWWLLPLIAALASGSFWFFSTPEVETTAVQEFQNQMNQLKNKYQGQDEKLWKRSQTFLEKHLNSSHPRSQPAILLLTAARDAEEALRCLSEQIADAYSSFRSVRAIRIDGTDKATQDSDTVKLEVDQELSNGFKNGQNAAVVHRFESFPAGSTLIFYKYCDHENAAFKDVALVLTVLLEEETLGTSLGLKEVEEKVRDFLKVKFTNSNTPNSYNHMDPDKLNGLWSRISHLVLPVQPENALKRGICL
Chain of Fibroblast growth factor 10 (Homo sapiens) (O15520 whole entry, looked up): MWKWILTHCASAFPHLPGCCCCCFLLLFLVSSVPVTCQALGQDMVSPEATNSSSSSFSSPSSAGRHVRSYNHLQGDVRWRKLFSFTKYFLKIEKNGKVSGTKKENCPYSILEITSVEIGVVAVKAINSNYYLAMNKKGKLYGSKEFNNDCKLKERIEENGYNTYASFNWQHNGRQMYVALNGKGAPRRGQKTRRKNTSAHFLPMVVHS
Chain of Epidermal growth factor receptor (Homo sapiens) (P00533 whole entry, looked up): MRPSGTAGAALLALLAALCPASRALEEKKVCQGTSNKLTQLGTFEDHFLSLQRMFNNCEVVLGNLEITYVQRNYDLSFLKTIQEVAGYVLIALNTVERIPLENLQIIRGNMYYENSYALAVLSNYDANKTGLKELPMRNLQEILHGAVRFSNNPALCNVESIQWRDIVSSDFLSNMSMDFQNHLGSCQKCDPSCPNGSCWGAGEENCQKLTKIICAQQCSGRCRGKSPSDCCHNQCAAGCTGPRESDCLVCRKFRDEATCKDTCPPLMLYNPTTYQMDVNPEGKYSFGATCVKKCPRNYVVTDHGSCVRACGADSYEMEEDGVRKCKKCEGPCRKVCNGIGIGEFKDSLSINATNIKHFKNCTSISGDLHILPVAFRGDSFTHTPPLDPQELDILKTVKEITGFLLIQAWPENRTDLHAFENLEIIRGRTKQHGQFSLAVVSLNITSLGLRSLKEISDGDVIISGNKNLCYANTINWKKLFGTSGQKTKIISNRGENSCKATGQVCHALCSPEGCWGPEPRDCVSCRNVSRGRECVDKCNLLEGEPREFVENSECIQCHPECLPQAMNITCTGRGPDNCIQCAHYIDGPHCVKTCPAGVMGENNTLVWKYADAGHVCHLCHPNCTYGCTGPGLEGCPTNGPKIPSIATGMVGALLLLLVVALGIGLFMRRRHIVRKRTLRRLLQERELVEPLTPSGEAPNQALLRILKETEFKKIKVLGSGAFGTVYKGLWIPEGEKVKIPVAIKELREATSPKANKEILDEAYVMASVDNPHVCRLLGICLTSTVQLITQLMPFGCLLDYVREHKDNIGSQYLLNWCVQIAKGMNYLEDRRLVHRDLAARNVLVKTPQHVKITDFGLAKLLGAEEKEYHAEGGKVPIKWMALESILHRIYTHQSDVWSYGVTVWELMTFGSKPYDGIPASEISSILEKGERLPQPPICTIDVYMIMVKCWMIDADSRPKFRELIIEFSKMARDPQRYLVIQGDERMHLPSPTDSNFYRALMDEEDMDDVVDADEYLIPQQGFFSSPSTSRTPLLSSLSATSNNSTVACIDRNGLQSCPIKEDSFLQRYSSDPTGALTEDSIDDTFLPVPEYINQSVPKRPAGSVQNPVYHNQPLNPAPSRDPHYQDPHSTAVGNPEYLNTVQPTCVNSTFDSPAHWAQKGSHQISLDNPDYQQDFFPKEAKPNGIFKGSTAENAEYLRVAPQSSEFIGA

CC(C)NC(=O)[C@@H]1c2ccccc2C(=O)N(Cc2cc(C(F)(F)F)cc(C(F)(F)F)c2)[C@H]1c1ccc(CO)cc1
composite z-score [1]: 0.46 | composite z-score [2]: 0.178 | composite z-score [3]: 0.226 | z-score [4]: 0.0833 (inactive) | composite z-score [5]: 0.312 | composite z-score [6]: 0.811 | composite z-score [7]: -0.0125 | composite z-score [8]: 0.504 | composite z-score [9]: 0.307 | composite z-score [10]: 0.325 | composite z-score [11]: 0.376 | z-score [12]: -0.153 | composite z-score [13]: 0.147 | composite z-score [14]: 0.876 | composite z-score [15]: 0.221 | composite z-score [16]: -0.176 | composite z-score [17]: -0.0793 | composite z-score [18]: 0.735 | composite z-score [19]: 0.724 | composite z-score [20]: 0.594

CC(C)(C)N1CC=CC23O[C@@H]4C=CCCOC(=O)C4[C@H]2C(=O)N(CCCO)[C@@H]3C1=O (stereo not given in full)
composite z-score [1]: -0.992 | composite z-score [2]: 1.43 | composite z-score [3]: -0.0642 | z-score [4]: -1.1 (inactive) | composite z-score [5]: -0.681 | composite z-score [6]: -0.764 | composite z-score [7]: -0.608 | composite z-score [8]: -0.788 | composite z-score [9]: -0.0177 | composite z-score [10]: 1.38 | composite z-score [11]: -0.371 | z-score [12]: -1.17 | composite z-score [13]: -0.611 | composite z-score [14]: -0.801 | composite z-score [15]: -0.97 | composite z-score [16]: -0.172 | composite z-score [17]: -0.0769 | composite z-score [18]: -0.118 | composite z-score [19]: 0.0642 | composite z-score [20]: -1.39

COc1ccccc1CN1C(=O)c2ccccc2[C@](Cc2ccccc2I)(C(=O)NCCN2CCOCC2)[C@@H]1c1ccc(CO)cc1
composite z-score [1]: 1.62 | composite z-score [2]: -0.0631 | composite z-score [3]: 0.227 | z-score [4]: 0.233 (inactive) | composite z-score [5]: 1.02 | composite z-score [6]: 1.31 | composite z-score [7]: 1.05 | composite z-score [8]: 1.46 | composite z-score [9]: 0.635 | composite z-score [10]: 0.437 | composite z-score [11]: 1.36 | z-score [12]: -2.96 | composite z-score [13]: 1.01 | composite z-score [14]: 0.688 | composite z-score [15]: -0.768 | composite z-score [16]: -0.0118 | composite z-score [17]: -0.144 | composite z-score [18]: -0.0746 | composite z-score [19]: 0.488 | composite z-score [20]: 1.19

CC(C)C[C@H]1NC(=O)[C@H](C)NC(=O)[C@@]23C(=O)N[C@@H](Cc4ccccc4)C2[C@H](C)[C@@]2(C)O[C@H]2C3/C=C/C/C=C\CNC1=O (stereo not given in full)
composite z-score [1]: 0.0682 | composite z-score [2]: -0.597 | composite z-score [3]: -0.376 | z-score [4]: 0.271 (inactive) | composite z-score [5]: -0.148 | composite z-score [6]: -0.294 | composite z-score [7]: -0.0275 | composite z-score [8]: 0.461 | composite z-score [9]: 0.29 | composite z-score [10]: 1.55 | composite z-score [11]: 0.84 | z-score [12]: -0.201 | composite z-score [13]: -0.206 | composite z-score [14]: -0.893 | composite z-score [15]: -0.806 | composite z-score [16]: -0.166 | composite z-score [17]: -0.123 | composite z-score [18]: 0.202 | composite z-score [19]: 0.462 | composite z-score [20]: -0.086

COC(=O)[C@@]1(Cc2ccc(OC)cc2)[C@H]2c3cc(C(=O)N4CCCC4)n(Cc4ccc(C)o4)c3C[C@H]2CN1C(=O)c1ccccc1
composite z-score [1]: 1.34 | composite z-score [2]: 0.839 | composite z-score [3]: 0.751 | z-score [4]: -0.293 (inactive) | composite z-score [5]: 1.24 | composite z-score [6]: 1.09 | composite z-score [7]: 0.232 | composite z-score [8]: 1.32 | composite z-score [9]: -0.0427 | composite z-score [10]: 1.19 | composite z-score [11]: 1.2 | z-score [12]: -3.68 | composite z-score [13]: -0.242 | composite z-score [14]: 0.493 | composite z-score [15]: 0.0918 | composite z-score [16]: 0.457 | composite z-score [17]: 0.444 | composite z-score [18]: -0.504 | composite z-score [19]: 0.762 | composite z-score [20]: 0.287

COCCOC(=O)N1C(=O)[C@@]2(c3ccccc31)[C@H](c1ccccc1OCCO)N1[C@H](c3ccccc3)[C@H](c3ccccc3)OC(=O)[C@H]1[C@@H]2C(=O)N1CCc2cc(OC)c(OC)cc2C1
composite z-score [1]: 1.1 | composite z-score [2]: 0.153 | composite z-score [3]: 0.49 | z-score [4]: -1.42 (inactive) | composite z-score [5]: 0.658 | composite z-score [6]: 1.28 | composite z-score [7]: 0.261 | composite z-score [8]: 0.788 | composite z-score [9]: 0.424 | composite z-score [10]: 0.41 | composite z-score [11]: 0.825 | z-score [12]: -2.37 | composite z-score [13]: 0.415 | composite z-score [14]: 1.29 | composite z-score [15]: 0.0498 | composite z-score [16]: -0.0161 | composite z-score [17]: 0.399 | composite z-score [18]: 0.194 | composite z-score [19]: 0.561 | composite z-score [20]: 0.91

CC(=O)NCCCC[C@@H]1NC(=O)[C@H]2C[C@@H](C(=O)NCCCCCN)[C@@H](c3cccc(OCCO)c3)N2C1=O
composite z-score [1]: 0.878 | composite z-score [2]: -0.0159 | composite z-score [3]: 0.366 | z-score [4]: -1.77 (inactive) | composite z-score [5]: 0.757 | composite z-score [6]: 0.4 | composite z-score [7]: 0.103 | composite z-score [8]: 0.0957 | composite z-score [9]: 0.142 | composite z-score [10]: 0.602 | composite z-score [11]: 0.783 | z-score [12]: 0.572 | composite z-score [13]: 0.0306 | composite z-score [14]: 1.27 | composite z-score [15]: 1.35 | composite z-score [16]: -0.0403 | composite z-score [17]: -0.0119 | composite z-score [18]: -0.392 | composite z-score [19]: 0.718 | composite z-score [20]: 1.82

C=CC[C@]1(C(=O)NCC(O)CO)N=C(c2ccc(OCCCO)cc2)O[C@H]1c1ccccc1N=[N+]=[N-] (stereo not given in full)
composite z-score [1]: 0.939 | composite z-score [2]: 0.731 | composite z-score [3]: 1.28 | z-score [4]: -0.789 (inactive) | composite z-score [5]: 0.258 | composite z-score [6]: -0.216 | composite z-score [7]: -0.0496 | composite z-score [8]: -0.291 | composite z-score [9]: -0.379 | composite z-score [10]: 1.42 | composite z-score [11]: 1.14 | z-score [12]: -0.0862 | composite z-score [13]: -0.571 | composite z-score [14]: 1.64 | composite z-score [15]: 0.479 | composite z-score [16]: 0.106 | composite z-score [17]: 1.09 | composite z-score [18]: 1.68 | composite z-score [19]: 2.75 | composite z-score [20]: -0.0575
